Screening results as filed in PubChem BioAssay.
Many of the other results were omitted from the sample, so hits are more common in it than they were.
AmpC inh detg: AmpC beta-lactamase inhibition with detergent present; P00811; AmpC hydrolysis of nitrocefin, absorbance 480 nm, 0.01% Triton; Potency, µM (doses to about 114 µM), without a hit: top-dose activity change, negative = inhibition, usual class: inhibitors; 370,000 tested, 0.041% active;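 also: potency is read from the fitted curve at half-maximal effect; 0% = no-compound wells and -100% = no-enzyme wells; nearly all actives have a fitted effect of over 25% in size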
Target sequence (P00811 whole entry, looked up): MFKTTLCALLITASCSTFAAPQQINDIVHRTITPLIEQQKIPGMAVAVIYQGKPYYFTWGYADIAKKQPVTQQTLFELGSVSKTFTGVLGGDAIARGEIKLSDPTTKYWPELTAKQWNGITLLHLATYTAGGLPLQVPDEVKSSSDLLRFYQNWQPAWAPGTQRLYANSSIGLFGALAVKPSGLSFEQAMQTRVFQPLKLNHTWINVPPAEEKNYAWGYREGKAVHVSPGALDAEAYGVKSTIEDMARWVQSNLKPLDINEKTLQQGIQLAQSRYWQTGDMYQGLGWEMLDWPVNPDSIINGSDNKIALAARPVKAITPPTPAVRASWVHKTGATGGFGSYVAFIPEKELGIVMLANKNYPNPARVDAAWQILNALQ
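20 mM phosphate pH 7.0 + 0.01% (detergent screen) or 0.0001% Triton X-100; 5.3 nM AmpC reagent; cpd preinc 15 min RT; nitrocefin (800 uM stock) to start; A480 q20 s × 4 min; Activity was normalised to no-enzyme and no-compound control wells.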
Shiga inhibitor: Shiga toxin inhibition; 290,000 tested, 9.2% active; AID 2315; inhibition, % at 38.7 µM; Vero cells, Shiga toxin protein synthesis inhibition reporter; in the data active = inhibition mostly above about 28%, no sharp cut-off; inactive = mostly below about 43%; also: 0% is about no effect
CHX counter: counter-screen hit for Shiga toxin inhibitors, cycloheximide. cell reporter, cycloheximide protein synthesis inhibition counterscreen. max response, %. 300,000 tested, 12% active; in the data active = max response mostly above about 13%, no sharp cut-off; inactive = mostly below about 14%; also: read at 38.3 µM for the half of the compounds with a filed dose; 0% is about no effect
AmpC no deterg: blocks E. coli AmpC beta-lactamase in detergent-free assay; P00811; AmpC nitrocefin hydrolysis, absorbance 480 nm, 0.0001% Triton; Potency, µM (highest dose often 57.1 µM), without a hit: at the top dose activity change, negative = inhibition, most hits filed as inhibitors; 330,000 tested, 0.52% active;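 also: potency is read from the fitted curve at half-maximal effect; plate controls were no compound for no effect and no enzyme for full effect; nearly all actives have a fitted effect of over 20% in size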
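20 mM phosphate pH 7.0 + 0.01% (detergent screen) or 0.0001% Triton X-100; 5.3 nM AmpC reagent; cpd preinc 15 min RT; nitrocefin (800 uM stock) to start; A480 q20 s × 4 min; Activity was normalised to no-enzyme and no-compound control wells.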
NS1 inh: inhibitors of influenza NS1 protein function | Potency, µM (series often up to 46.1 µM), for the others: top-dose activity, positive = more growth | 270,000 tested, 0.4% active | AID 2326; calls by dose curve; also: potency is read from the fitted curve at half-maximal effect; actives are rising curves; nearly all actives have a fitted effect of over 50% in size
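Growth recovery, yeast-based: influenza A NS1 expressed in S. cerevisiae causes slow growth, and suppressors are detected by OD600. The parent strain without NS1 is used as positive control.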
* hit, by the source's call; u = inconclusive; x = not tested or not shown; [ ] = remark or other dose. Unless noted, calls follow the shape of the dose curve; as a rule, active = well fitted curve in the direction sought with a large enough effect; inconclusive = small, poorly fitted or top-dose-only effect, or another doubt; inactive = no such curve, though single readings can be large; an effect the other way counts as inactive or inconclusive.

SMILES	AmpC inh detg	Shiga inhibitor	CHX counter	AmpC no deterg	NS1 inh
CCCOc1ncnc2c1[nH]c1ccc(OC)cc12	-4%	68*	49*	-2%	-4%
COc1cc(NC(=O)C2CC2)c(OC)cc1NC(=O)c1ccco1	-3%	-3	-4	-8%	-2%
CN1CC(c2ccccc2)C2(SC(=S)N(Cc3ccco3)C2=O)C12C(=O)Nc1ccccc12 (stereo not drawn)	-1%	24	8	-20%	-1%
CCOC(=O)c1c(NC(=O)C(C)OC(=O)C2=COCCO2)sc2c1CCCC2 (stereo not drawn)	-9%	x	x	5%	x
COc1ccc(OCC(O)CN(CC(O)COc2ccc(OC)cc2)c2cccc(O)c2)cc1 (stereo not drawn)	5%	18	19*	-18%	19%
COc1ccc(/C=C2\CC/C(=C\c3ccc(OC)cc3OC)C2=O)c(OC)c1	u	60*	26*	-30%	x
Cc1ccc(N=C2NC(=O)/C(=C/c3cccn3C)S2)cc1C	5%	66*	32*	-36%	7%
CC1CCN(C(=O)C2CCN(S(=O)(=O)c3cccs3)CC2)CC1	-10%	41	17*	6%	-1%
COc1ccc(C2CC(=O)NC(NC(=O)c3ccc(Br)cc3)=N2)c(OC)c1OC (stereo not drawn)	1%	x	x	x	x
CCc1ccccc1NC(=O)CCCSc1nc2ccccc2s1	-3%	13	12*	-36%	-3%
CCOc1ccc2ccc(OCC)c(/C=N/n3cnnc3)c2c1	-8%	31	9.4*	96%	-18%
O=C(CCCc1cccs1)Nc1ccc2c(c1)OCO2	u	89*	31*	-5%[11.4 µM]	x
CNc1oc(-c2cccs2)nc1C#N	-7%	16	1	-18%	-19%
CCn1c(SCC(=O)c2ccccc2)nnc1-c1ccoc1C	u	50*	21*	-14%	-6%
CN(C)c1ccc(N=Nc2cccc3ccoc23)cc1	-18%	137*	56*	-10%	-19%
O=C(Nc1cccc(Cl)c1)Nc1nc(-c2ccccc2)cs1	-4%	17	-1	-37%	x
CC(=O)c1cccc(NC(=O)COC(=O)CCC(=O)c2cccs2)c1	-2%	x	x	-21%	x
CC(NC(=O)C1CCCN1C(=O)CN)C(=O)O (stereo not drawn)	x	10	7	x	x
Cc1cnc(NC(=O)c2sc(Nc3ccccc3)nc2N)o1	1%	90*	28*	-23%	-2%
CCOC(=O)c1sc(NC(=O)Cn2nnc3sc4c(c3c2=O)CCC(C(C)(C)C)C4)nc1C (stereo not drawn)	-10%	4	-3	3.5µM*	14%
COc1ccc(CNC(=O)C2CCN(c3nccs3)CC2)cc1	u	-5	-7	0%	2%
CN(C)c1ccc(C(=S)NC2CCCCC2)cc1	-11%	69*	25*	-22%	-2%
COc1cc(/C=N/NC(=O)c2ccc3c(c2)OCCO3)cc(Cl)c1O	-4%	17	23*	-34%	18%
O=C(N/N=C/c1ccc(OCc2ccccc2)cc1)c1cccs1	3%	66*	43*	-40%	-11%
O=c1[nH]c(C2CCN(S(=O)(=O)Cc3ccccc3)CC2)nc2c1nnn2Cc1cccc(Cl)c1	5%	-9	-2	28%	11%
SMILES	AmpC inh detg	Shiga inhibitor	CHX counter	AmpC no deterg	NS1 inh
CCc1ccc(CCC(=O)Nc2ccc(C)c(C)c2)o1	u	58*	40*	-21%	-61%
O=C(NNC(=O)c1ccc2nc[nH]c2c1)c1ccccc1	6%	x	x	3%	x
Cc1cccc(-c2nnc(C3CCN(S(=O)(=O)c4cccc(Cl)c4)CC3)o2)c1	-10%	x	x	x	x
CC(Oc1ccccc1F)C(=O)Nc1ccc2ccccc2c1 (stereo not drawn)	-2%	80*	45*	-22%	-5%
CCN1C(=O)/C(=C/C=C2/CCCN2C)OC1=S	2%	46*	28*	-21%	-6%
O=C(NCC1CCCO1)c1sc2ccccc2c1Cl (stereo not drawn)	-4%	73*	41*	-17%	-12%
COC(=O)c1cc2oc3ccccc3c2n1Cc1c(C)cc(C)cc1C	14%	x	x	x	x
CCOc1ccccc1-c1nc(Cn2c(=O)cc(C)c3c(C)nn(-c4ccccc4)c32)c(C)o1	13%	x	x	x	x
Cc1ccc(/C(N)=N/OC(=O)/C=C/c2ccccc2)cc1	4%	55	23*	-34%	-156%
COc1ccccc1/C=C1\Cc2ccccc2C1=O	-9%	51*	32*	-23%	-39%
COc1ccc(Nc2oc(-c3cccs3)nc2C#N)cc1	-3%	146*	62*	-40%	-6%
O=C(N/N=C/c1cc([N+](=O)[O-])ccc1O)C12CC3CC(CC(C3)C1)C2	5%	20	25*	-38%	x
O=C(N/N=C/c1cc(Br)ccc1O)c1cccc(N2CCCC2=O)c1	u	26	0	-54%	u
Cc1cccc(NNC(=O)C2CCC2)c1	7%	-8	-4	-13%	-2%
Cc1ccc(-c2noc(COc3ccc(Br)c(C)c3)n2)cc1	11%	x	x	x	x
O=C(c1cc2cc(Br)ccc2o1)N1CCCCC1	4%	92*	38*	-9%	-6%
COc1ccc(Cl)cc1C(=O)C1CCCN(Cc2cnc(C)s2)C1 (stereo not drawn)	-10%	53*	17*	-16%	-5%
O=C(Cn1ncc2c3ccccc3n(Cc3cccc(Cl)c3)c2c1=O)NCc1cccs1	16%	x	x	x	x
CC(=O)c1ccc(NC(=O)C2CCN(S(=O)(=O)c3cccc4cccnc34)CC2)cc1	u	-9	-3	-22%	-51%
Cc1cccnc1Nc1nc(-c2ccccn2)cs1	u	126*	47*	-45%	-145%
Nc1cc(=O)[nH]c(SCCOc2ccccc2)n1	u	51	11	-37%	9%
Cc1cccc(Nc2nc(NCc3ccco3)c3ccccc3n2)c1	-5%	23	11*	-29%	-36%
Cc1ccnc(NC(=O)CCc2c[nH]c3ccccc23)c1	u	91*	40*	-32%	-13%
COc1ccc(C)cc1NS(=O)(=O)c1ccc2c3c(cccc13)C(=O)N2	5%	x	x	x	x
Cc1nc2cc(NC(=O)Nc3nccs3)ccc2n1C	-13%	35*	22*	-33%	-2%
SMILES	AmpC inh detg	Shiga inhibitor	CHX counter	AmpC no deterg	NS1 inh
COc1ccc(-c2noc(C3CCCN(C(=O)c4ccc(C)cc4)C3)n2)cc1 (stereo not drawn)	1%	11	15	1%	-10%
Cc1cccc(NC(=O)NC2CCCCCCC2)c1	2%	93*	41*	-55%	-26%
COc1ccc(CCNCC(O)COc2ccc(OC)cc2C(C)(C)C)cc1 (stereo not drawn)	-7%	-10	-7	26%	-8%
COc1cc(Cl)c(C)cc1NC(=O)c1cnc2c(-c3cccc(C)c3)c(C)nn2c1C	-6%	x	x	x	x
O=C(C[n+]1ccc(C(=O)N/N=C/c2ccc(OCc3ccccc3)cc2)cc1)c1ccccc1	-6%	62*	54*	35%	-124%
Cc1ccc(S(=O)(=O)N/N=c2\sc3ccccc3n2C)cc1	1%	-11	-7	-18%	2%
Cc1onc(-c2ccccc2Cl)c1C(=O)Nc1sc2c(c1C(N)=O)CCC(C)C2 (stereo not drawn)	-7%	13	-2	-40%	-4%
CCNC(=O)C/C(C)=N/NC(=O)C(=O)Nc1ccc(CC)cc1	-3%	37	26*	-21%	x
